# Out of some 360,000 compounds screened, about 10,000 (2.8%) were called active. Another 4% or so got no clear call; they are omitted. The sample as a whole holds a higher share of actives than the screen did. Unmarked numbers belong to inactive results. Calls come from the whole dose curve; as a rule, active = well fitted inhibition curve with a large enough effect; inconclusive = small, poorly fitted or top-dose-only effect; inactive = flat fitted curve, though single readings scatter.
# Target: Serine/threonine-protein kinase PLK1 (Homo sapiens) (UniProt P53350)
# Assay: qHTS for Inhibitors of PLK1-PDB (polo-like kinase 1 - polo-box domain): Primary Screen; note: nearly all actives have a fitted effect of over 65% in size; for max response, negative = inhibition: series mostly up to about 57 µM
# Details: Plk1 PBD binding of FITC phosphopeptide, fluorescence polarization
# % is set by controls: 0 for no effect and ±100 for the full control effect; potency is the fitted concentration of half-maximal effect.
# Chain of Serine/threonine-protein kinase PLK1 (Homo sapiens) (P53350 whole entry, looked up, the tested form may be a part): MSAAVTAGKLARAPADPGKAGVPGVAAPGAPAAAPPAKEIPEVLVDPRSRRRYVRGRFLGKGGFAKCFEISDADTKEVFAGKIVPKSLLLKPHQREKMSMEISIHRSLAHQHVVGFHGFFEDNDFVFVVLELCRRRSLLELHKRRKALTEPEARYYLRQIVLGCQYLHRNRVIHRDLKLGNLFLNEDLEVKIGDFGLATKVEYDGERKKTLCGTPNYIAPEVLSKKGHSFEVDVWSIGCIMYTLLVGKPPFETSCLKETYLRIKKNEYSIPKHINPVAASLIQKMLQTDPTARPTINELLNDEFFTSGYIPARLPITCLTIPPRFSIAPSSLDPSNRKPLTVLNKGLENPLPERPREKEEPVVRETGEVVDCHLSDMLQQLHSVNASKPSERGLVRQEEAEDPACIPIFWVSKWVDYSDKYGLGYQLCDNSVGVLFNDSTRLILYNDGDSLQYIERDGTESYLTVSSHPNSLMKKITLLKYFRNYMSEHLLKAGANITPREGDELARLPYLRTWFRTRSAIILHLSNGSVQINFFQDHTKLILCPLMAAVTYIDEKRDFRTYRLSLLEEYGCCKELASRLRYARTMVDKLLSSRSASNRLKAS
SMILES,"max response, negative = inhibition [%]",Potency
N#Cc1cccc(NC(=O)c2cc(C3CCCCN3C(=O)CCc3ccccc3)on2)c1 (stereo not drawn),4.56,–
CCCNC(=O)C1CC(=O)N(c2ccc(OCc3ccccc3)cc2)C1 (stereo not drawn),3.86,–
Cc1c(C(=O)c2cccc([N+](=O)[O-])c2)c2ccccn2c1CCC#N,-8.17,–
Cc1nc(C(=O)N2CCCC(C(=O)c3ccc(Cl)cc3)C2)cs1 (stereo not drawn),–,26.7 µM (active)
CS(=O)(=O)c1ccc(Cl)c(NC(=O)COC(=O)c2ncc(Cl)c(Cl)c2Cl)c1,-10.8,–
COc1ccc(-c2csc(C(O)c3cccc(Cl)c3)n2)cn1 (stereo not drawn),-6.07,–
COCCNc1ncnc2c1ncn2[C@H]1CN(Cc2ccc(OC)cc2)C[C@@H](CO)O1,5.71,–
CCC(Oc1ccccc1)C(=O)OCC(=O)Nc1c(C)nn(-c2ccccc2)c1C (stereo not drawn),-0.819,–
CCN(CC)C(=O)C1CCCN(Cc2cccc(Cl)c2)C1 (stereo not drawn),-16.8,–
COc1ccc(NC(=O)C2Cc3c(-c4ccc5c(c4)OCO5)ccnc3O2)cn1 (stereo not drawn),-5.75,–
COc1ccc(OC)c(NC(=O)c2cc(-c3cc(F)ccc3OCC3CCCO3)n[nH]2)c1 (stereo not drawn),1.76,–
Cc1ccc(C(O)c2ncc(-c3ccccc3F)[nH]2)cc1F (stereo not drawn),-7.55,–
Cc1ccccc1-c1nc(NC(C)C)nc2cc(-c3ccccc3)sc12,-6.2,–
CC(C)Sc1nnc([C@H](Cc2ccccc2)NC(=O)OC(C)(C)C)o1,–,23.8 µM (active)
O=C(NNC(=S)Nc1ccccc1)c1cccc(S(=O)(=O)N2CCOCC2)c1,2.12,–
COc1cccc(CNC(=O)c2cccnc2Sc2ccc(Cl)cc2)c1,-0.639,–
O=C(NCc1nnnn1-c1ccc(Cl)cc1)c1ccc2c(c1)OCO2,-15.4,–
CNC(=S)Nc1ccc([N+](=O)[O-])cc1,-17.5,–
Nc1ncnc2c1ncn2[C@@H]1O[C@H](C(=O)N2CCCN(Cc3ccccc3F)CC2)[C@@H](O)[C@H]1O,-0.717,–
Cc1cc(C)c2nc(-c3cccnc3)cc(C(=O)Nc3ccc(S(=O)(=O)Nc4onc(C)c4C)cc3)c2c1,–,42.3 µM (active)
Nc1cc(=O)n(Cc2ccccc2)c(=O)n1Cc1ccccc1,-11.9,–
Nc1[nH]c(=S)nc2nc(-c3ccccc3)c(-c3ccccc3)nc12,–,21.2 µM (active)

SMILES,"max response, negative = inhibition [%]",Potency
CC1(C)CC(=O)C=C(c2ccc(COC(=O)c3cc(F)cc(F)c3)cc2)C1=O,-3.92,–
COc1ccc(OCC(=O)NNC(=O)C2CCC2)cc1,3.29,–
Cc1ccc(C(=O)OCC(=O)NCc2ccc3c(c2)OCO3)s1,-7.48,–
COc1ccccc1-n1c(SCC(=O)O)nc2sc3c(c2c1=O)CCC3,-11.7,–
CC(C)NC(=O)N1Cc2cc(C(=O)NCC(F)(F)F)nc(-c3cccc(-c4cc5ccccc5o4)c3)c2[C@@H]1CCO,-2.2,–
CC(CNC(=O)c1ccc(Br)o1)NC(=O)c1ccc(Br)o1 (stereo not drawn),–,2.99 µM (active)
COc1ccc2[nH]c(=S)cc(C)c2c1,–,4.74 µM (active)
COc1ccc(-c2[nH]ncc2/C=N/NC(=O)c2cc(Br)ccc2O)c(OC)c1,–,26.7 µM (active)
Cc1ccc(NC(=O)NC(=O)N(C2CCCCC2)S(=O)(=O)c2ccccc2)cc1,–,29.9 µM (active)
Cc1cccc(OCC(=O)Nc2ccc(NC(=O)c3ccco3)c(C)c2)c1,-7.98,–
O=C(NCCCCCCCCCNC(=O)C(F)(F)F)C(F)(F)F,-1.31,–
COc1cc(-c2nnc(NC(=O)CS(=O)(=O)c3ccc(Cl)cc3)o2)cc(OC)c1OC,-18.2,–
O=[N+]([O-])c1ccc(N=Cc2c(O)ccc3ccccc23)cc1,–,29.9 µM (active)
O=C(CCc1nnc(Cc2ccc3c(c2)OCO3)o1)NCCc1ccccc1Cl,–,21.2 µM (active)
COc1ccc(/C=N/N=C2/C(=O)Nc3ccccc32)cc1O,–,23.8 µM (active)
COC(=O)c1ccc2nc(-c3ccc(F)cc3)c(Cc3ccc(C)cc3)n2c1,1.02,–
Cc1cccc(N2C(=O)CC(SC(N)=Nc3ccccc3)C2=O)c1 (stereo not drawn),–,23.8 µM (active)
CCOC(=O)c1c(NC(=O)CN2C(=O)NC3(CCC(C)CC3)C2=O)sc(C)c1CC (stereo not drawn),-5.1,–
CC1(c2cccc(Br)c2)NC(=O)N(CC(=O)NCCC2=CCCCC2)C1=O (stereo not drawn),-9.46,–
CN1OC[C@@H]2CN(C(=O)c3cccc4ccccc34)[C@H](c3ccc(N4CCCCC4)cc3)C[C@@H]21,-3.91,–
COC(=O)C1(C(=O)OC)C[C@H](c2ccccc2)N(Cc2ccccc2OC)[C@@H]1c1ccccc1,-15.2,–
O=c1[nH]c(SCc2cccc(F)c2)nc2ccccc12,-13.9,–

SMILES,"max response, negative = inhibition [%]",Potency
O=C1c2ccccc2C(=O)N1CCCCCCN1C(=O)c2ccccc2C1=O,-2.55,–
CC(C)C[C@@H]1COc2cc(N3CCC[C@@H]3CO)ccc2S(=O)(=O)N1,2.66,–
Cc1ccc(NC(=O)[C@H](Cc2ccccc2)NC(=O)CC[C@H]2O[C@@H](n3ccc(=O)[nH]c3=O)[C@H](O)[C@@H]2O)cc1C,-5.11,–
O=C(c1ccc(F)cc1)N1CCC(n2nnc3ccccc32)CC1,-7.84,–
COc1c(O)ccc2c1CN1CCc3cc4c(cc3C1C2)OCO4 (stereo not drawn),–,23.8 µM (active)
COc1ccc(C(C)(O)c2nc(-c3ccc(C)c(C)c3)cs2)cc1 (stereo not drawn),-4.12,–
O=C(Nc1ccccc1)c1ccccc1Br,-3.61,–
COc1ccc(OC)c(-n2c(=S)[nH]c3cc(C(=O)N4CCCCC4)ccc3c2=O)c1,2.08,–
COc1ccc(OC)c(C(=O)NC2CCCc3c2cnn3-c2cc(C)cc(C)c2)c1 (stereo not drawn),-4.63,–
CC1CCCCC1NC(=O)COc1ccc(C#N)cc1 (stereo not drawn),-1.85,–
CCC(CC)C(C(=O)NC1CCCC1)N1CCN(c2cc(C)nc3ccccc23)CC1 (stereo not drawn),-1.11,–
CC(C)(O)C#Cc1ccc(CNC[C@H]2O[C@@H](n3cnc4c(=O)[nH]c(N)nc43)[C@H](O)[C@@H]2O)s1,0.0305,–
COc1cccc(CSc2nc3nc(C)cc(C)n3n2)c1,-14.8,–
CC(=O)Nc1ccc(S(=O)(=O)Nc2nccc(/C=C/c3ccccc3F)n2)cc1,-13.8,–
CCOC(=O)c1ccc(Nc2cc3ccccc3c(=O)[nH]2)cc1,-11.1,–
COc1ccc(N2C(=O)CC(Sc3n[nH]c(-c4ccc(C)cc4)n3)C2=O)cc1 (stereo not drawn),–,18.9 µM (active)
CC(=O)Nc1cccc(-c2ccnc3c2CC(C)(C(=O)NCc2ccco2)O3)c1 (stereo not drawn),-8.18,–
Cc1cc(N2C(=O)C(O)=C(C(=O)c3ccc(C)o3)C2c2ccc(OCc3ccccc3)cc2)no1 (stereo not drawn),–,21.2 µM (active)
CCCCN(CC)CCCNC(=O)CS(=O)(=O)Cc1nc(-c2cccc(OC)c2)oc1C,0.434,–
O=C(NCC(O)c1nc2ccccc2[nH]1)c1ccc(Br)cc1 (stereo not drawn),-3.2,–
CCc1nnc(NC(=O)c2ccco2)s1,-6.68,–
COc1cc(C=C(OC(C)=O)c2ccc3c(c2)OCO3)cc(OC)c1OC,-7.84,–

SMILES,"max response, negative = inhibition [%]",Potency
CN1CCN(C(=O)c2ccc(-c3cc4nc(NCc5cccnc5)n(C)c(=O)c4s3)cc2)CC1,-24.5,–
COCCNC(=O)CSc1nc(N)c(NC(=O)c2ccco2)c(=O)[nH]1,-1.47,–
COc1ccc(CNC(=O)C(C)NCc2ccccc2Cl)cc1 (stereo not drawn),5.25,–
COc1ccc(/C=N/NC(=O)C(C)N(c2ccc(OC)cc2)S(C)(=O)=O)cc1 (stereo not drawn),–,26.7 µM (active)
CCCCOC(=O)Cn1c(=N)n(CCN(CC)CC)c2ccccc21,–,21.2 µM (active)
COc1ccc(NC(=O)CSc2nnnn2-c2cccc(OC)c2)cc1,5.21,–
COc1ccc(C(O)c2nc(-c3ccc(OC)nc3)cs2)cc1 (stereo not drawn),6.19,–
CCCNC(=O)C1(C)CCN(C(=O)c2cc(F)ccc2C)C1 (stereo not drawn),-7.98,–
Fc1ccc(COc2ccc(-c3nnco3)cc2)cc1,2.81,–
Cc1nn(-c2ccccc2)c2c1C(c1ccc(F)cc1)C(C#N)=C(N)O2 (stereo not drawn),–,23.8 µM (active)
CC(=O)C[C@@H]1OC[C@H](CO)N1S(=O)(=O)c1ccc(C)cc1,-6.97,–
Cc1cc(C)n2nc(SCC(=O)NC(=O)NCc3ccco3)nc2n1,–,16.8 µM (active)
CCOc1ccc(C2/C(=C(/O)c3ccc4c(c3)CC(C)O4)C(=O)C(=O)N2CCCn2ccnc2)cc1 (stereo not drawn),-16.9,–
NC(c1csc(NC(=O)Nc2ccccc2Oc2ccccc2)n1)c1ccccc1Cl (stereo not drawn),0.513,–
OC(c1ccccc1)c1nc(-c2cnc3ccccc3c2)cs1 (stereo not drawn),1.51,–
CCCNC(=O)c1cc(C2CCCCN2S(=O)(=O)c2cn(C)cn2)on1 (stereo not drawn),-4.21,–
CC(O)c1nc2ccccc2n1Cc1ccc([N+](=O)[O-])cc1 (stereo not drawn),-2.98,–
COc1ccc(N(CC(=O)Nc2cc(OC)ccc2OC)S(=O)(=O)c2c(C)noc2C)cc1,2.36,–
O=Nc1c(O)cc(O)c2ccccc12,-5.49,–
CCOC(=O)N1CCN(CC(=O)c2c(C)[nH]c3ccccc23)CC1,–,3.77 µM (active)
COC(=O)[C@]12CCCCC=C1N(CCC1=CCCCC1)C(=O)[C@H](CC(=O)NCC1CCCCC1)C2,-2.73,–
COC(=O)c1ccc2c(c1)S(=O)(=O)NC2C (stereo not drawn),-7.33,–
